High-throughput results: PubChem, Broad Institute
This is a sample that favours compounds with a hit; in the whole collection about 1.3% have one here.
C2C12 statin: protects C2C12 myotubes from simvastatin toxicity | AID 602340 | ATP luminescence, 48 h; scaled: DMSO 0, geranylgeraniol control 100 | rescue of ATP level, % at 7.49 µM | hit rate 0.78% among 330,000;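 active = mean ATP rescue above about 67%, or every replicate alone reaching that limit, limit read from the data, passing the limit was not always enough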;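 also: myotubes were challenged with 10 µM simvastatin during compound exposure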
Rce1 inh: blocks yeast Ras-converting enzyme. Q03530. yeast membranes, quenched prenylated peptide cleavage fluorescence. calls only. hit rate 0.27% among 290,000;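 active = fall in fluorescence gain of 50% or more versus controls, with final raw signal at or below 3038400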
Target sequence (Q03530 whole entry, looked up): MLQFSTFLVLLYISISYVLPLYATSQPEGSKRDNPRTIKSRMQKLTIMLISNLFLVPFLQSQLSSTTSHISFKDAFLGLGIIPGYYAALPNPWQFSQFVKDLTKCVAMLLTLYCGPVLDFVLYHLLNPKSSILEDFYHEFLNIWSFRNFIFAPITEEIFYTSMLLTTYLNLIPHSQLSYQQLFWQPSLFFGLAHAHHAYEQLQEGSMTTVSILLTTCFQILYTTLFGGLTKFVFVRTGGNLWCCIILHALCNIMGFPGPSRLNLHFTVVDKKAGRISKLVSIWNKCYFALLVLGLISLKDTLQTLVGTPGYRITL
PGC1a acetyl inh: lowers PGC1a acetylation signal in U2OS cells | inhibition, % at 15.6 µM | AID 651687 | hit rate 0.17% among 350,000 | AlphaScreen anti-acetyl-lysine; with virally co-expressed GCN5 acetyltransferase;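 active = every replicate shows inhibition of at least 40%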
HIF act: HIF pathway transcriptional activation; U2OS HRE-luciferase reporter, luminescence; normalized: DMSO 0%, desferrioxamine 100%; activation, % at 7.5 µM (by protocol); hit rate 0.32% among 300,000;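 active = mean activation of at least 10% of the iron chelator positive control signal, with at least half of replicates also reaching 10%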
AI-2 QS mod: Vibrio harveyi AI-2 quorum sensing modulation | AID 2094 | hit rate 0.4% among 300,000 | Vibrio harveyi JMH597 AI-2 luminescence/OD600 ratio, 9 h; hits give low values; strain lacks LuxN and CqsS sensors; 0 = neutral-control median | activity change, % at 7.5 µM; in the data active = activity change below about -75%, passing the limit was not always enough;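 also: luminescence divided by OD600 gain over 9 h not by final OD600 alone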
A number is an active result.

`CC(C)C(=O)NC(c1ccc(Cl)cc1Cl)c1ccc2cccnc2c1O` (configuration not stated) gave C2C12 statin inactive, Rce1 inh inactive, PGC1a acetyl inh inactive, HIF act 80 and AI-2 QS mod inactive.
For O=C(NCc1ccco1)c1ccc([N+](=O)[O-])o1 the results were C2C12 statin inactive, Rce1 inh inactive, PGC1a acetyl inh inactive, HIF act inactive and AI-2 QS mod -165.
Screening O=C(C[C@H]1CC[C@H]2[C@@H](COC[C@@H](O)CN2S(=O)(=O)c2ccc(F)cc2)O1)N[C@H]1CCN(Cc2ccccc2)C1 returned C2C12 statin inactive and PGC1a acetyl inh inactive.
For CC(C)N1CCN(Cc2ccc(Oc3ncccn3)cc2)CC1CCO (configuration not stated) the results were Rce1 inh active, PGC1a acetyl inh inactive, HIF act inactive and AI-2 QS mod inactive.
Screening O=C(NC1CCCN(Cc2ccc(Cl)cc2)C1)c1ccccc1C(F)(F)F (configuration not stated) returned C2C12 statin inactive, Rce1 inh inactive, PGC1a acetyl inh 47, HIF act inactive and AI-2 QS mod inactive.
Screening C[C@@H]1CN([C@H](C)CO)C(=O)c2cccc(NC(=O)Nc3ccc(F)cc3)c2O[C@H]1CN(C)Cc1ccccc1 returned C2C12 statin 72.0 and PGC1a acetyl inh inactive.
C[C@@H]1CN([C@@H](C)CO)C(=O)c2cc(NS(C)(=O)=O)ccc2O[C@@H](C)CCCCO[C@@H]1CN(C)C(=O)NC1CCCCC1 was read as C2C12 statin inactive and PGC1a acetyl inh inactive.
`COc1ccc(NC(=O)CSc2nccc(C)n2)cc1` gave C2C12 statin 113, Rce1 inh inactive, PGC1a acetyl inh inactive, HIF act inactive and AI-2 QS mod inactive.
O=c1c(-c2ccc(Cl)cc2)coc2c(CN3CCOCC3)c(O)ccc12 was read as C2C12 statin inactive, Rce1 inh inactive, PGC1a acetyl inh inactive, HIF act inactive and AI-2 QS mod inactive.
For C[C@@H]1CCCCO[C@H](CN(C)C(=O)Nc2cccc3ccccc23)[C@H](C)CN([C@@H](C)CO)C(=O)c2cc(N(C)C)ccc2O1 the results were C2C12 statin 71 and PGC1a acetyl inh inactive.
For Clc1ccc(CSc2nc3ccncc3[nH]2)cc1 the results were C2C12 statin inactive, Rce1 inh inactive, HIF act inactive and AI-2 QS mod inconclusive.
CN(C)CC(=O)N[C@H]1CC[C@H](CCn2cc(C3CCCC3)nn2)O[C@H]1CO was read as C2C12 statin inactive and PGC1a acetyl inh inactive.
For FC(F)(F)c1nc2ccccc2n1CCNc1nc(CN2CCCCC2)cs1 the results were C2C12 statin inactive, Rce1 inh inactive, PGC1a acetyl inh inactive, HIF act inactive and AI-2 QS mod inactive.
`FC(F)(F)c1nnc(-c2ccccc2)nc1N1CCOCC1` gave C2C12 statin inactive, Rce1 inh inactive, PGC1a acetyl inh inactive, HIF act inactive and AI-2 QS mod inactive.
`CC/C(=N\O)c1ccc(O)c(OC)c1` gave C2C12 statin inactive, Rce1 inh inactive, PGC1a acetyl inh inactive, HIF act inactive and AI-2 QS mod inactive.
For COCCNC(=O)C[C@H]1CC[C@@H]2[C@H](COc3ccc(NC(=O)Nc4ccccc4)cc3C(=O)N2C)O1 the results were C2C12 statin inactive and PGC1a acetyl inh inactive.
`CCOC(=O)c1[nH]c(C)c(C(=O)NC2CCCCC2)c1C` gave C2C12 statin inactive, Rce1 inh inactive, PGC1a acetyl inh inactive, HIF act inactive and AI-2 QS mod inactive.
O=C(Nn1c(C2CCC2)nc2ccccc2c1=O)C1CCC1 was read as C2C12 statin 85, Rce1 inh inactive, PGC1a acetyl inh inactive, HIF act inactive and AI-2 QS mod inactive.
Cc1ccc2ccc(C(Nc3ccccn3)c3ccccc3)c(O)c2n1 (configuration not stated) was read as C2C12 statin inactive, Rce1 inh inactive, PGC1a acetyl inh inactive, HIF act inactive and AI-2 QS mod inactive.
Screening CO[C@H]1CN(C)C(=O)c2ccc(NS(C)(=O)=O)cc2OC[C@@H](C)N(Cc2nccs2)C[C@H]1C returned C2C12 statin inactive and PGC1a acetyl inh inactive.
Cn1cnc(S(=O)(=O)N2C[C@@H](O)COC[C@@H]3O[C@@H](CC(=O)NCc4cc(F)cc(F)c4)CC[C@H]32)c1 was read as C2C12 statin inactive and PGC1a acetyl inh inactive.
Screening COc1ccc(S(=O)(=O)Nc2ccc3c(c2)CC(=O)N([C@H](C)CO)C[C@@H](C)[C@H](CN(C)Cc2ccccc2)O3)cc1 returned C2C12 statin 72.
COC(=O)CN1C(=O)[C@H]2[C@@H](c3ccc(C)o3)N3C(=O)CN(CC4CC4)C(=O)[C@@]3(Cc3ccccc3)[C@H]2C1=O was read as C2C12 statin inactive, Rce1 inh inactive, PGC1a acetyl inh inactive, HIF act 287 and AI-2 QS mod inactive.
For O=C(CCN1C(=O)S/C(=C\c2ccc(F)cc2)C1=O)Nc1ccc(C(=O)O)c(O)c1 the results were C2C12 statin inactive, Rce1 inh inactive, PGC1a acetyl inh inactive, HIF act 30 and AI-2 QS mod inactive.
Screening Cc1ccccc1OCCNC(=O)/C=C/c1ccc([N+](=O)[O-])cc1 returned Rce1 inh inactive, HIF act inactive and AI-2 QS mod inactive.
`Cc1ccc(-c2csc(NC(=O)c3ccc(-c4ccccc4)cc3)n2)o1` gave C2C12 statin 88.7, Rce1 inh inactive, PGC1a acetyl inh inactive, HIF act inactive and AI-2 QS mod inactive.
CC(C)NC(=O)N1CCCCN2[C@H](CO)[C@@H](c3ccc(C#Cc4ccccc4)cc3)[C@@H]2C1 was read as PGC1a acetyl inh inactive.
O=[N+]([O-])c1cc(Cl)cc(/C=N\Nc2ccccn2)c1O was read as Rce1 inh inactive, PGC1a acetyl inh inactive, HIF act 20.8 and AI-2 QS mod inactive.
Cc1onc(-c2c(Cl)cccc2Cl)c1C(=O)N=C(N)N1CCCC1 was read as C2C12 statin inactive, Rce1 inh inactive, PGC1a acetyl inh inactive, HIF act 28 and AI-2 QS mod inactive.
`CCN(CC)S(=O)(=O)c1ccc(N/N=C/c2ccc(O)cc2)nc1` gave Rce1 inh inactive, PGC1a acetyl inh inactive, HIF act inactive and AI-2 QS mod inactive.
`O=C(Cc1ccc([N+](=O)[O-])cc1)NCc1cccnc1` gave C2C12 statin inactive, Rce1 inh inactive, PGC1a acetyl inh inactive, HIF act inactive and AI-2 QS mod inactive.
`C/C(=N\O)C(=O)Nc1ccccc1` gave Rce1 inh inactive, HIF act 231 and AI-2 QS mod inactive.
`COc1ccc2c3c(n(C)c2c1)[C@@H](CO)N(S(C)(=O)=O)CC31CCN(C(=O)c2ccccn2)CC1` gave PGC1a acetyl inh inactive.
`Cc1ccc(Nc2cc(C)nn2-c2nc(C)cc(C)n2)cc1` gave Rce1 inh inactive, PGC1a acetyl inh inactive, HIF act inactive and AI-2 QS mod inactive.
Screening COc1ccc(/C=C2\SC(=O)N(CC(=O)N(C)C3CCS(=O)(=O)C3)C2=O)cc1 (configuration not stated) returned C2C12 statin inactive, Rce1 inh inactive, PGC1a acetyl inh inactive, HIF act inactive and AI-2 QS mod inactive.
O=C(NCCc1ccc(C(F)(F)F)cc1)C1COc2ccccc2O1 (configuration not stated) was read as C2C12 statin inactive, Rce1 inh inactive, PGC1a acetyl inh inactive, HIF act inactive and AI-2 QS mod inactive.
Screening COc1ccc(-c2ncc3ccccn23)cc1 returned C2C12 statin 99, Rce1 inh inactive, PGC1a acetyl inh inactive, HIF act inactive and AI-2 QS mod inactive.
